This note sets out measurements from PubChem BioAssay AID1789 (The Scripps Research Institute Molecular Screening Center, 2009).

In all, about 290,000 compounds went through this assay and about 2,700 (0.93%) were called active. What follows is part of a selection rich in actives, with near analogues and random picks from the rest. Unmarked numbers belong to inactive results.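 The calls were made as follows: active = inhibition above the screen-wide mean plus 3 SD, computed separately per campaign (cut at about 16% in these data); inactive = the rest.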

For the test, the system named is Heat shock protein HSP 90 (rabbit reticulocyte lysate; luciferase refolding). The test is described as follows: inhibitors of HSP90 chaperone activity – cell lysate, luminescence, primary screen (AID 1789).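 Also: 0% = DMSO wells and 100% = 60 µM geldanamycin wells; inhibitors lower the luminescence because luciferase stays unfolded.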 The conditions noted are these: 3 h, at 5.6 µM, hits give high values.
Regarding `Cc1nc2ccc(N3CCN(C)CC3)cc2nc1C`, the inhibition was 1.77%.
As for `O=c1c2ccccc2nc(/C=C/c2ccc(F)cc2)n1-c1ccccc1O`, the figure is -2.14%; as for `O=c1c2ccccc2nc(/C=C/c2ccco2)n1-c1ccccc1O`, 19.4% (active).
As for `CC(C)CN1CCN(Cc2ccccc2C(F)(F)F)CC1CCO` (stereo not given), the inhibition is -3.13%.
Regarding `CN1CCN(c2cc(N3CCNCC3)ccc2[N+](=O)[O-])CC1`, the inhibition was -3.02%.
Regarding `O=c1c2ccccc2nc(-c2ccco2)n1-c1ccc(Br)cn1`, the inhibition is -1.12%.
As to `O=C(NC(c1ccc(Cl)cc1)P(=O)(Oc1ccccc1)Oc1ccccc1)OCc1ccccc1` (stereo not given), the inhibition is 1.96%.
For the compound `COc1cccc(-c2nc3ccc(N4CCN(C)CC4)cc3[nH]2)c1`, the inhibition is 60.8% (active).
As to `CN(c1ccccc1)c1ccc([N+](=O)[O-])c2nonc12`, the inhibition is 3.91%.
With `CC1=CC(=Cc2sc3ccccc3[n+]2C)C=C(C)O1`, the inhibition is 0.85%.
